Among the test systems are NCI-H23 lung; NCI-H226 lung; NCI-H322M lung; HOP-62 NSCLC; NCI-H460 lung; HOP-92 NSCLC; NCI-H522 lung; A549/ATCC NSCLC; 786-0 renal; COLO 205 colon; DU-145 prostate; K-562 leukemia; MALME-3M melanoma; MDA-MB-231 breast; RXF 393 renal; SF-268 CNS; SF-295 CNS; SF-539 CNS; UACC-257 melanoma; M14 melanoma.
Holding throughout (test): NCI-60 one-dose screen, 48 h (100 = growth as untreated, 0 = no growth, -100 = all killed)
Common to all, as to conditions: 10 µM

The structures appear in SMILES notation. About 83,000 compounds went through this panel and 20% of them were active in at least one assay; those are over-represented in the sample as a whole.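 In brief: 96-well plates, 48 h treatment, single concentration, percent growth endpoint.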 A number with no mark means an inactive call. Activity calls are given as the source filed them. The calls were made as follows: active = growth percent below 10; inactive = the rest.

The record followed here is PubChem BioAssay (NCI).

Regarding `CCN1CCN(c2nc(NNC(=O)c3cccc(OC)c3)nc(N3CCN(C(c4ccccc4)c4ccccc4)CC3)n2)CC1`, the growth in the test on NCI-H23 lung was 78.5%; with NCI-H226 lung it was 94.5%; in the test on NCI-H322M lung it was 89.7%; with HOP-62 NSCLC, 87.1%; in the test on NCI-H460 lung it was -9.84% (active); in the test on HOP-92 NSCLC, 42.8%. For the same molecule, the growth in the test with NCI-H522 lung is 97%; in the test on A549/ATCC NSCLC, 65.3%; in the test on 786-0 renal it was 72.8%; in the test with COLO 205 colon, -31.6% (active); in the test with DU-145 prostate, 81.4%; in the test with K-562 leukemia, 16.5%. Besides, the growth with MALME-3M melanoma is -79.5% (active); with MDA-MB-231 breast, 71.9%; with RXF 393 renal it was 56.1%; in the test on SF-268 CNS, 80.9%; in the test with SF-295 CNS, 84%; in the test on SF-539 CNS, 71.6%. Moreover, the growth is 45.9% in the test with UACC-257 melanoma and -43.2% (active) in the test with M14 melanoma.
For `CCN(CC)c1ccc(/C=C/C2=[N+](C)c3ccccc3C2(C)C)c(C)c1`, the growth in the test with NCI-H23 lung is 11.1%; with NCI-H226 lung, 17.7%; in the test with NCI-H322M lung, 27.6%; in the test on HOP-62 NSCLC, 5.39% (active); in the test with NCI-H460 lung, 2.94% (active); in the test with HOP-92 NSCLC, -19.5% (active). Besides, the growth in the test with NCI-H522 lung is -14.4% (active); in the test on A549/ATCC NSCLC it was 9.85% (active); in the test on 786-0 renal it was 13.1%; with COLO 205 colon, -58.4% (active); in the test on DU-145 prostate, 20.3%; in the test on K-562 leukemia, 6.13% (active). The growth with MALME-3M melanoma was -33.4% (active); in the test on MDA-MB-231 breast it was -1.06% (active); in the test on RXF 393 renal it was 29.5%; with SF-268 CNS, 22.7%; in the test with SF-295 CNS, 4.27% (active); in the test on SF-539 CNS, 18%. Besides, the growth in the test on UACC-257 melanoma was -15.9% (active); with M14 melanoma, 10.5%.
`O=c1c2cccc3c(Nc4ccc(Br)cn4)ccc(c32)c2nc3ccccc3n12`: the growth is 81.3% in the test with NCI-H23 lung; 93.2% with NCI-H226 lung; 77.9% in the test with NCI-H322M lung; 87.6% in the test on HOP-62 NSCLC; 86.6% in the test with NCI-H460 lung; 62.4% in the test with HOP-92 NSCLC. Also, the growth in the test with NCI-H522 lung is 89.4%; with A549/ATCC NSCLC, 106%; with 786-0 renal it was 96.9%; in the test on COLO 205 colon, 88.2%; with DU-145 prostate, 99.4%; in the test on K-562 leukemia, 101%. The growth in the test with MALME-3M melanoma was 96.3%; in the test with MDA-MB-231 breast, 66.2%; in the test with RXF 393 renal, 99.8%; in the test with SF-268 CNS it was 98.3%; in the test with SF-295 CNS, 87.1%; in the test on SF-539 CNS, 89.9%. For the same molecule, the values for the growth with UACC-257 melanoma and in the test on M14 melanoma were 102% and 96.8%, respectively.
Turning to `Fc1ccc(-c2cc(C(Cl)Cl)no2)cc1`, the growth in the test on NCI-H23 lung was 95.5%; in the test on NCI-H226 lung, 87.2%; in the test with NCI-H322M lung, 93.4%; in the test on HOP-62 NSCLC, 98.2%; in the test on NCI-H460 lung, 101%; with HOP-92 NSCLC, 99.4%. In addition, the growth was 114% with NCI-H522 lung; 122% in the test with A549/ATCC NSCLC; 110% with 786-0 renal; 115% with COLO 205 colon; 100% in the test with DU-145 prostate; 128% with K-562 leukemia. The growth was 93.3% in the test on MALME-3M melanoma; 95.1% in the test with MDA-MB-231 breast; 103% with RXF 393 renal; 100% in the test on SF-268 CNS; 97.1% in the test with SF-295 CNS; 106% in the test with SF-539 CNS. Also, the growth is 120% in the test with UACC-257 melanoma and 89.3% in the test with M14 melanoma.
With `COc1ccc(-c2cn[nH]c2-c2cc(OC)c(OC)c(OC)c2)cc1`, the growth in the test on NCI-H23 lung was 27.8%; with NCI-H226 lung, 56.7%; in the test on NCI-H322M lung it was 26.4%; in the test with HOP-62 NSCLC it was 45.2%; in the test with NCI-H460 lung it was 3.25% (active); in the test on HOP-92 NSCLC, -5.63% (active). Besides, the growth in the test with NCI-H522 lung is -17.9% (active); in the test on A549/ATCC NSCLC, 21.2%; with 786-0 renal, -4.65% (active); with COLO 205 colon it was -68% (active); in the test with DU-145 prostate, 4.46% (active); in the test on K-562 leukemia it was 6.36% (active). In addition, the growth was 76.4% with MALME-3M melanoma; 8.75% (active) in the test with MDA-MB-231 breast; 14.8% with RXF 393 renal; 19.7% with SF-268 CNS; 6.26% (active) in the test on SF-295 CNS; -32% (active) in the test on SF-539 CNS. Besides, the results for the growth in the test with UACC-257 melanoma and in the test on M14 melanoma were 49.2% and 3.85% (active), respectively.
On to `Cc1nc2scc(-c3ccc(Cl)cc3)n2c(=O)c1CCN1CCOCC1`, for which the growth in the test on NCI-H23 lung is 101%; in the test on NCI-H226 lung, 94.6%; in the test with NCI-H322M lung, 89.7%; in the test on HOP-62 NSCLC, 89%; in the test with NCI-H460 lung it was 107%; in the test on HOP-92 NSCLC, 81.6%. The growth with NCI-H522 lung is 86.8%; in the test with A549/ATCC NSCLC, 99.6%; in the test with 786-0 renal, 98.8%; in the test with COLO 205 colon it was 99.9%; in the test on DU-145 prostate it was 115%; with K-562 leukemia, 80.6%. The growth was 100% in the test on MALME-3M melanoma; 78.3% in the test with MDA-MB-231 breast; 118% with RXF 393 renal; 102% in the test on SF-268 CNS; 70.7% in the test with SF-295 CNS; 100% in the test with SF-539 CNS. In addition, the growth in the test with UACC-257 melanoma was 108%; in the test with M14 melanoma, 97.8%.
Turning to `COc1ccc(Nc2nc(NCc3ccccc3)c3ccccc3n2)cc1`, the growth in the test on NCI-H23 lung is 77.3%; in the test with NCI-H226 lung it was 6.99% (active); with NCI-H322M lung, 41.1%; in the test with HOP-62 NSCLC, -48% (active); in the test with NCI-H460 lung, 3.09% (active); in the test on HOP-92 NSCLC it was -4.85% (active). In addition, the growth is 50.1% in the test with NCI-H522 lung; 21.9% in the test with A549/ATCC NSCLC; 33.9% with 786-0 renal; 43.6% with COLO 205 colon; 79.6% in the test with DU-145 prostate; 55.5% in the test with K-562 leukemia. Besides, the growth was 39.7% in the test with MALME-3M melanoma; 41% with MDA-MB-231 breast; 14.5% in the test with RXF 393 renal; 31.3% with SF-268 CNS; 19.6% in the test on SF-295 CNS; 60.9% with SF-539 CNS. Also, the results for the growth in the test with UACC-257 melanoma and in the test on M14 melanoma were 76.5% and 76.9%, respectively.
